# Screens as filed in PubChem.
# Rows were chosen to be rich in hits. Some 2.2% of all compounds tested hit in one or more screens of this group.
# Ba/F3 V617F tox – reduce viability of Ba/F3 cells dependent on JAK2V617F; Ba/F3 EpoR-JAK2V617F viability, ATP luminescence; inhibition, % at 5.6 µM; 220,000 compounds, 1.1% hits;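 active = inhibition above the campaign mean plus 3 SD over all tested compounds, cut at about 24% in these data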;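 also: cytokine-independent growth of Ba/F3 cells driven by EpoR plus mutant JAK2; 0% = DMSO-treated cells and 100% = JAK inhibitor I control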
# APP 5UTR inh – APP translation inhibition; SH-SY5Y APP 5'UTR-luciferase reporter, luminescence; inhibition, % at 2 µM; 190,000 compounds, 0.82% hits;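 active = inhibition above a set limit, derived from the sample mean plus 3 SD, cut at about 45% in these data; inconclusive = one replicate passes the limit while the other fails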
# KLF5 inhibitor – suppresses KLF5 promoter-driven expression; DLD-1 KLF5 promoter-luciferase reporter, luminescence; inhibition, % at 5 µM; 290,000 compounds, 0.23% hits; AID 1700;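 active = inhibition above a per-plate limit of that plate's mean compound inhibition plus 3 SD, cut at about 60% in these data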;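 also: 0% = DMSO wells and 100% = LY294002 at 200 µM; higher means less KLF5 promoter-driven luciferase light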
# aSyn 5UTR inh – MLPCN primary screen, SNCA 5' untranslated region; inhibition, % (tested at 7.5 µM); AID 1813; 300,000 compounds, 0.82% hits; alpha-synuclein 5'UTR reporter, inhibitor activity; in the data active = inhibition above about 60%; inconclusive = no clear call, values can overlap the other calls;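 also: H4 neuroglioblastoma cells stably carrying SNCA 5'UTR luciferase fusion; 0% = DMSO wells and 100% = positive control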
# BaF3 tox – parental Ba/F3 viability inhibition as JAK2V617F counter-screen; inhibition, % at 5.6 µM; 220,000 compounds, 1.1% hits; CellTiter-Glo ATP luminescence;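 active = inhibition above a per-campaign cutoff, the mean inhibition of all tested compounds plus 3 SD, cut at about 27% in these data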;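 also: 0% = DMSO wells and 100% = JAK Inhibitor I control wells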
# IEC-6 cytotox – IEC-6 cytotoxicity, counter-screen for KLF5 inhibitors; luminescence viability; inhibition, % at 5 µM; 290,000 compounds, 0.78% hits; AID 1825;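 also: 0% = plate median of test compound wells and 100% = cytotoxic reference compound wells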
# IEC-6 tox confirm – confirmation of cytotoxic compounds in rat IEC-6 intestinal epithelial cells | inhibition, % at 5 µM | shares compounds with IEC-6 cytotox | IEC-6 rat intestinal epithelial viability, luminescence | 1,900 compounds, 63% hits | AID 1907;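 also: 0% = vehicle and 100% = reference cytotoxic drug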
# An asterisk follows results filed as active; ? = inconclusive; / = no result shown. Rule as the data show it, unless noted: active = inhibition above about 22%; inactive = the rest.
SMILES,Ba/F3 V617F tox,APP 5UTR inh,KLF5 inhibitor,aSyn 5UTR inh,BaF3 tox,IEC-6 cytotox,IEC-6 tox confirm
Oc1[nH]c2ccc(Br)cc2c1N=NC(=S)Nc1ccc(F)cc1,0.0,/,6.7,52.4,2.4,21.9*,9.2
CN1C[C@@H]2C[C@@H](C3=Cc4cc(Cl)ccc4OC3)N3CCC[C@@]23C1=O,-0.9,-4.7,-37.0,11.7,6.6,-2.6,/
Cc1ccc(C)c(Nc2cc(C)nc(-c3ccccc3O)n2)c1,/,/,35.1,10.4,/,48.3*,26.9*
CC(C)CCNC(=O)c1ccc(-n2cnc3cccnc32)cc1,/,/,-22.0,-35.6,/,-0.1,/
COc1ccc(CCNc2ncnc3sc(C)cc23)cc1OC,/,/,-38.4,77.4*,/,26.6*,26.6*
N=c1ccn2c(n1)O[C@H]1[C@H](O)[C@@H](CO)O[C@H]12,/,/,5.8,56.7,/,91.6*,74.2*
CCOC(=O)c1cc(S(=O)(=O)Nc2ccc(OC)cc2OC)cn1C,/,/,-6.3,-17.9,/,7.8,/
O=c1cc(CN2CCN(c3ccccc3F)CC2)c2cc(O)c(-c3ccccc3)cc2o1,2.4,-24.2,-18.2,-33.4,0.7,4.7,/
O=C(N/N=C/c1ccccc1)c1ccc(CN2C(=O)c3cccc4cccc2c34)cc1,0.2,13.1,13.4,9.1,9.7,4.2,/
CCOC(=O)C[N+](CC)(CC)CC#Cc1ccccc1,-0.1,-5.0,-27.9,15.1,2.4,1.2,/
CCn1c(SCC(=O)Nc2cccc(C)c2)nc2ccccc2c1=O,/,/,-34.2,4.0,/,22.1*,7.2
CCCNC(=O)c1cc2c3ccccc3n(C)c2s1,-1.1,/,-5.6,-45.9,7.7,4.8,/
Cc1cc(-c2ccc(C(C)C)c(S(=O)(=O)N3CCN(c4ccccc4)CC3)c2)on1,/,/,49.7,?,/,77.6*,52.8*
COc1ccc(Cl)cc1NC(=O)CN(C)CC(=O)Nc1cc(OC)c(OC)c(OC)c1,/,/,54.1,3.9,/,40.1*,32.8*
CCOc1ccc(N(C)S(=O)(=O)c2cc(-c3cc(C)no3)ccc2OC)cc1,/,/,2.4,-1.8,/,2.7,/
O=C(Nc1cccc(Cl)c1)Nc1cnccn1,/,/,-54.6,-33.5,/,1.7,/
CN(C(=O)c1cc([N+](=O)[O-])ccc1NCc1cccnc1)c1ccccc1,/,/,-32.0,15.5,/,-5.5,/
O=C(N/N=C/c1ccc2c(c1)OCO2)c1cccc(NC(=O)c2ccccc2Cl)c1,/,/,19.8,-157.9,/,36.3*,9.3
CCOc1ccc(S(=O)(=O)N2CCN=C2c2ccccc2)cc1,/,/,23.4,-27.4,/,26.4*,22.6*
Cc1cc2nc(-c3ccc[nH]c3=O)n(Cc3ccccc3F)c2cc1C,/,/,-19.2,-26.1,/,-2.4,/
Cc1nnc(N/N=C/c2ccc(-c3ccc(Br)cc3)o2)n1N,1.4,-7.8,-35.9,-27.9,7.0,36.8*,-10.9
O=C(NNc1ccccc1)C(=O)NNS(=O)(=O)c1ccc(CCCl)cc1,-0.7,/,22.8,7.5,0.6,43.9*,10.6
COc1ccc(OC)c(NC(=O)c2nc(S(=O)(=O)Cc3ccccc3)ncc2Cl)c1,/,/,44.8,99.5*,/,75.1*,6.0
NC(=O)CCCn1c(C(=O)c2ccc(Cl)cc2)c2ccc([N+](=O)[O-])cc2[n+]1[O-],/,/,/,21.3,/,/,/
O=C(N/N=C/c1c(-c2ccccc2)[nH]c2ccccc12)c1cccnc1,64.0*,-32.0,13.3,-33.9,55.3*,58.2*,22.8*
SMILES,Ba/F3 V617F tox,APP 5UTR inh,KLF5 inhibitor,aSyn 5UTR inh,BaF3 tox,IEC-6 cytotox,IEC-6 tox confirm
COc1ccc(CNc2ncnc3c2[nH]c2ccccc23)cc1,0.6,/,-31.2,2.6,1.3,10.5,/
Cc1ccc(NC(=O)c2nsc(Cl)c2Cl)cc1,2.1,/,-131.4,-112.7,-3.0,24.4*,-4.2
Fc1ccc(-c2ncc3ccccn23)cc1,-2.8,-2.2,-48.1,-100.7,3.4,-1.5,/
COc1ccccc1C1CC(=O)Nc2cc(C)c(C)cc21 (stereo unspecified),/,/,-11.2,62.8*,/,36.3*,5.9
COc1ccc(NC(=O)C(=O)c2cn(CC(=O)N3CCCC3)c3ccccc23)cc1,/,/,59.0,104.6*,/,92.9*,66.2*
Cc1ccsc1C(=O)N1CCC(N2CCC(C(=O)NCC3CCCO3)CC2)CC1 (stereo unspecified),1.4,-7.1,-33.4,13.8,9.0,-1.6,/
O=C(Nc1ccc(Cl)cn1)c1cccc(F)c1,18.1,-54.5,-56.2,-204.1,18.0,22.7*,33.0*
COC(=O)c1nn(-c2ccc(OC)cc2)c(=O)cc1O,0.4,4.0,9.4,20.7,7.0,-0.1,/
CC(=O)N1CCN(c2ccc(NC(=O)c3ccc([N+](=O)[O-])o3)cc2Cl)CC1,/,/,29.6,49.1,/,100.6*,48.3*
Cc1ccc(C2(O)CN(c3ccccc3)C3=[N+]2CCS3)cc1 (stereo unspecified),6.2,-21.5,-16.2,-12.2,22.7,1.7,/
COc1ccccc1C(=O)N1CCN(c2cccc(Cl)c2)CC1,80.1*,94.8*,60.0,64.4*,82.6*,77.4*,54.6*
CCOC(=O)c1c(S(=O)(=O)NCC(=O)Nc2cccc(C)c2)c(C)n(C)c1C,/,/,-8.2,5.0,/,-2.2,/
Cn1cc(C(=O)N/N=C/C(Br)=C\c2ccccc2)ccc1=O,1.2,0.5,0.2,-83.0,4.2,4.6,/
COc1cccc(N2CC(O)=C(c3nc4ccccc4c(=O)[nH]3)C2=N)c1,78.3*,93.0*,47.6,-3.9,81.3*,51.0*,63.7*
Cc1ccc(NC(=S)NNC(=O)c2ccccc2OC(F)F)cc1,25.5*,-13.7,0.0,-86.7,41.4*,28.0*,11.2
O=C(C1=NN[C@@H]2C(=O)N(c3ccccc3C(F)(F)F)C(=O)[C@H]12)c1ccc2ccccc2n1,75.8*,-14.0,1.2,-29.0,54.1*,70.6*,2.8
CC(=O)/C(C#N)=C1\NC(=O)C(Cc2ccc(F)cc2)S1 (stereo unspecified),2.6,/,-12.2,-11.7,2.3,71.5*,48.0*
CC(=O)c1cn(-c2ccc(Cl)cc2)c(=O)n(Cc2ccc(Br)cc2)c1=O,-3.5,6.8,-22.6,27.9,1.4,3.0,/
CC(C)(C)C(=O)N1CCN(c2ccc(NC(=O)c3ccc([N+](=O)[O-])o3)cc2)CC1,/,/,47.1,28.7,/,100.9*,58.5*
CCCCN1/C(=C/c2ccc3ccccc3[n+]2CC)Sc2ccccc21,101.0*,-7.7,6.8,80.2*,80.4*,41.6*,14.1
O=C(Nc1ccc2oc(=O)ccc2c1)c1ccc(-c2cccc(Cl)c2)o1,2.2,/,-8.2,13.7,0.7,7.4,/
CCCCCC[N+](C)(C)CCSSCC[N+](C)(C)CCCCCC,-4.9,/,-24.8,-10.3,4.0,-4.5,/
Cc1ccc(N2C(=O)CC(Cc3cccc(C)c3)C2=O)cc1 (stereo unspecified),-3.5,-8.3,-0.5,-9.5,7.3,-1.6,/
O=C(Nc1cc(S(=O)(=O)Nc2ccc(Cl)cc2)ccc1N1CCCCC1)c1ccc(F)cc1,-2.5,0.2,-10.1,-3.2,-0.9,3.2,/
COc1ccc(-n2nc(C#N)c(Cl)cc2=O)cc1,8.3,94.9*,-20.3,/,2.0,29.1*,19.8
